Inconclusive results are not listed. Active and inactive are the calls of the source. Calls come from the whole dose curve; as a rule, active = well fitted inhibition curve with a large enough effect; inconclusive = small, poorly fitted or top-dose-only effect; inactive = flat fitted curve, though single readings scatter.
Legend:
Test in all cases: Cytotoxic Profiling of Annotated Libraries Using Quantitative High-Throughput Screening (AID 1296008); note: nearly all actives have a fitted effect of over 60% in size
Conditions in all cases: Five cell lines viability, CellTiter-Glo ATP luminescence, 48-72 h; max response: hits give low values
CRL-7250 = normal cell line; test system: CRL-7250
Summary of the method: (§1)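 Cytotoxicity was measured as CellTiter-Glo ATP luminescence, read after 10 min at room temperature. Compound treatment of the cells lasted 48 or 72 hr at 37 degrees Celsius in a qHTS format.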

HEK293 = test system: HEK293
Summary of the method: as §1

HaCat = test system: HaCat
Summary of the method: as §1

KB-3-1 = test system: KB-3-1
Summary of the method: as §1

NIH3T3 = test system: NIH3T3
Summary of the method: as §1

Measured: max response
% is set by controls: 0 for no effect and ±100 for the full control effect.

Cc1nc2cc(-c3cc(F)cc(C#N)c3)ccc2s1
inactive: CRL-7250 -5.31% | HEK293 -12.9% | HaCat -10.9% | KB-3-1 0.518% | NIH3T3

C=CC1(C)CC2CCC3C(C)(C(=O)O)CCCC3(C)C2=CC1=O (stereo not given)
inactive: CRL-7250 | HEK293 -0.432% | HaCat | KB-3-1 | NIH3T3 -4.63%

COC(=O)C1=COC(O[C@@H]2O[C@H](CO)[C@@H](O)[C@H](O)[C@H]2O)[C@@H]2[C@@](C)(O)[C@@H](OC(=O)/C=C/c3ccccc3)C[C@]12O (stereo not given in full)
inactive: CRL-7250 1.9% | HEK293 -1.35% | HaCat | KB-3-1 | NIH3T3 4.01%

CC1=C2C(=O)C=C(CO[C@@H]3O[C@H](CO)[C@@H](O)[C@H](O)[C@H]3O)[C@@H]2[C@H]2OC(=O)[C@H](C)[C@@H]2CC1
inactive: CRL-7250 -4.79% | HEK293 3.74% | HaCat 4.93% | KB-3-1 0.664% | NIH3T3

O=C(CC1CC(c2ccc(F)cc2F)=NO1)N1CCOCC1 (stereo not given)
inactive: CRL-7250 -1.82% | HEK293 4.11% | HaCat | KB-3-1 -13.2% | NIH3T3 -0.0344%

COc1c2ccoc2nc2c(OC)c(O[C@@H]3O[C@@H](C)[C@H](O)[C@@H](O[C@@H]4O[C@H](CO)[C@@H](O)[C@H](O)[C@H]4O)[C@H]3OC(C)=O)ccc12
inactive: CRL-7250 0.0337% | HEK293 -0.274% | HaCat | KB-3-1 9.99% | NIH3T3 -1.67%

O=C(O)CCc1c(C(=O)O)[nH]c2cc(Cl)cc(Cl)c12
inactive: CRL-7250 -1.79% | HEK293 -7.05% | HaCat | KB-3-1 | NIH3T3

Cc1c(C)c(NCC(=O)N(C)C2CCN(Cc3ccc(C(N)=O)cc3)CC2)c(C)c(C)c1N
inactive: CRL-7250 | HEK293 -11.3% | HaCat | KB-3-1 -3.8% | NIH3T3 2.96%

CC1=C2C[C@@]3(C)C(CCC[C@@H]3C)C(O)C2(O)OC1=O (stereo not given in full)
inactive: CRL-7250 -37.7% | HEK293 -7.76% | HaCat | KB-3-1 -14% | NIH3T3 -21.1%

COC(=O)C(CC1(O)c2ccccc2N2C(=O)C(CC(C)C)NC21)n1cnc2ccccc2c1=O (stereo not given)
inactive: CRL-7250 | HEK293 -5.33% | HaCat | KB-3-1 | NIH3T3

C[C@@H]1C[C@@H](O)[C@@]2(CO)C(CO)=CCC[C@@H]2[C@@]12C[C@@H](c1ccoc1)OC2=O
inactive: CRL-7250 | HEK293 4.88% | HaCat | KB-3-1 4% | NIH3T3

CC1CCC2C(C)(C)[C@H](O)CC[C@]2(C)C12Cc1c(O)cc3c(c1O2)CN(C(CCC(=O)O)C(=O)O)C3=O (stereo not given in full)
inactive: CRL-7250 -1.74% | HEK293 0.0488% | HaCat | KB-3-1 | NIH3T3 3.99%

CCCCC(=O)N1c2ccccc2NC2=C(C(=O)CCC2)C1c1ccccc1Cl (stereo not given)
inactive: CRL-7250 | HEK293 -3.83% | HaCat | KB-3-1 6.63% | NIH3T3 -4.77%

COc1ccc(C2(O)c3c(ccc4c3OC(C)(CCC=C(C)C)C=C4)NC(=O)C2OC)cc1 (stereo not given)
inactive: CRL-7250 | HEK293 -6.81% | HaCat | KB-3-1 5.8% | NIH3T3

COC(=O)C(CC1(OC(=O)C(C)C)c2ccccc2N2C(=O)C(C)(C)N(O)C21)n1cnc2ccccc2c1=O (stereo not given)
inactive: CRL-7250 -11.1% | HEK293 -9.23% | HaCat | KB-3-1 5.72% | NIH3T3 -14.6%

C/C=C/C=C/C(O)=C1/C(=O)[C@]2(C)C3/C(=C(O)/C=C/C=C/C)C(=O)C4(C)C1[C@]1(C)O[C@@]4(O)[C@@]3(C)O[C@@]12O
inactive: CRL-7250 | HEK293 2.27% | HaCat | KB-3-1 0.929% | NIH3T3

Cc1ccccc1NC(=O)Nc1ccc(CN2C(=O)N([C@@H](CC(C)C)C(=O)N[C@@H](CC(=O)O)c3ccccc3)C(=O)C2(C)C)cc1
inactive: CRL-7250 -13.5% | HEK293 | HaCat 3.16% | KB-3-1 | NIH3T3 -0.819%

CC(=O)c1[nH]cc(CCC(=O)O)c1CC(=O)O
inactive: CRL-7250 | HEK293 -1.24% | HaCat | KB-3-1 | NIH3T3 -3.85%

C[C@]1(OC(=O)/C=C/c2ccc(O)cc2)C[C@@H](O)[C@]2(O)C=CO[C@@H](O[C@@H]3O[C@H](CO)[C@@H](O)[C@H](O)[C@H]3O)C12 (stereo not given in full)
inactive: CRL-7250 4.79% | HEK293 -2.23% | HaCat | KB-3-1 6.86% | NIH3T3
